Screening data: PubChem BioAssay, National Center for Advancing Translational Sciences (NCATS)
S2 tox = reduces viability in counter-screen for ATXN expression inhibitors; S2 cells (HEK-293 line with an ATXN2-luciferase reporter) viability, CellTiter-Fluor protease fluorescence, 24 h; Potency, µM (highest dose often 56.7 µM), most hits filed as cytotoxic; hit rate 0.49% among 400,000; AID 651635; also: nearly all actives have a fitted effect of over 40% in size
TGFb inhibitor = blocks TGF-b signaling. HepG2 CAGA-GFP TGF-b/SMAD3 reporter, GFP fluorescence, 18 h; TGF-beta stimulated, 500 pg/mL final. Potency, µM (highest dose often 46.1 µM), most hits filed as inhibitors. hit rate 1.2% among 410,000. AID 588855; also: nearly all actives have a fitted effect of over 65% in size
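HEPG2 CAGA-GFP reporter cells (1000/well, DMEM with 1% FBS) received compounds, then recombinant TGF-beta at 500 pg/mL final for 18 hours at 37 degrees C. Per-cell GFP summed per well was normalised to unstimulated and stimulated DMSO controls before curve fitting.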
Six1-Eya2 inh = blocks human Six1 binding to Eya2; Q15475+O00167; AlphaScreen GST-Six1/His-Eya2 binding, biochemical; active compounds read low; activity change, % (concentration not given with the values); hit rate 0.56% among 360,000; AID 651725; in the data active = activity change below about -65%; inconclusive = mostly about -30% to -63%
Target sequence (O00167 whole entry, looked up): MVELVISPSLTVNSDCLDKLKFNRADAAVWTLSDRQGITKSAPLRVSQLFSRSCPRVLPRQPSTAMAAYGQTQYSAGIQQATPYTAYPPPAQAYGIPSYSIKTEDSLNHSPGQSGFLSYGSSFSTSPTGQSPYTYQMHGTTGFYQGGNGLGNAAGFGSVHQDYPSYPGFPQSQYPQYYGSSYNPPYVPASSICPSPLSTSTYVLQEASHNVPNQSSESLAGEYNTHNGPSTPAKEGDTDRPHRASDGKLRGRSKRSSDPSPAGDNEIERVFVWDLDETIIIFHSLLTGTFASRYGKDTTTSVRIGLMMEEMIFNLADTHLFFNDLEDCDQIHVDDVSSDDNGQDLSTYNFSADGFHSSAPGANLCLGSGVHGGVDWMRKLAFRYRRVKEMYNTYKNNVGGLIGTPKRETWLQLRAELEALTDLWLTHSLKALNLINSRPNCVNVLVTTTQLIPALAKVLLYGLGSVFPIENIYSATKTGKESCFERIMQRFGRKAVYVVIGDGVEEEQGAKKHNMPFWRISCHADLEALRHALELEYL
Target sequence (Q15475 whole entry, looked up): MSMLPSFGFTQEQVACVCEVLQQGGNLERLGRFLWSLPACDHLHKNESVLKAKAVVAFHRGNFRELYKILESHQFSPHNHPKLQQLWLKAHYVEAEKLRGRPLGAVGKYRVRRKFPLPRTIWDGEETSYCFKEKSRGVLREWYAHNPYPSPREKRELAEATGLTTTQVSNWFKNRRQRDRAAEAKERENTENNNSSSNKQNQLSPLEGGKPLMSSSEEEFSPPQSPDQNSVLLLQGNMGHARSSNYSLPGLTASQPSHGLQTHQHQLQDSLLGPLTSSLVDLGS
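GST-Six1 + His-Eya2 (5X stock: 250/500 nM); Tris pH 8.0, 300 mM NaCl, 0.05% BSA, 0.02% Tween 20; GSH donor/Ni acceptor beads; 1 h 37 °C dark; AlphaScreen readout.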
CtBP-E1A inh = CtBP/E1A binding inhibition; AlphaScreen GST-E1A/His-CtBP binding, 1536-well; active compounds read low; activity change, % (test concentration not listed); hit rate 0.49% among 340,000; in the data active = activity change below about -65%; inconclusive = mostly about -30% to -63%
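GST-E1A and His-tagged CtBP (125 nM each as 5X stock) were preincubated with pin-transferred compound for 2 h at 37 °C in the dark, then glutathione donor and nickel acceptor beads were added for 1 h before AlphaScreen reading.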
HepG2 tox-1 = HepG2 cytotoxicity, counter-screen for TGF-b inhibitors. Potency, µM (series often up to 46.1 µM), actives largely listed as cytotoxic. hit rate 0.76% among 410,000. HepG2 CAGA-GFP viability, ATP luminescence, 18 h
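HepG2 CAGA-GFP cells (1000/well, DMEM with 1% FBS) received compound, then TGF-beta at 500 pg/mL final, and were incubated 18 hours at 37 degrees C. Viability was read by CellTiter-Glo luminescence. Media-only wells were set as complete cell-killing and DMSO as no toxicity.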
ATXN2 expr inh = inhibitors of ATXN2 expression; hit rate 0.72% among 360,000; Potency, µM (doses to about 57 µM), hits mostly inhibitors; HEK-293 ATXN2-luciferase reporter, luminescence, 24 h; also: nearly all actives have a fitted effect of over 55% in size
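qHTS (up to 57 uM final) was run with 24 h compound exposure of reporter cells at 37 °C. Each well was multiplexed: SteadyGlo luminescence measured ATXN2-luciferase expression after a fluorogenic Gly-Phe-AFC viability readout (25 uM final).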
TGFb CAGA inh = confirmation of TGF-b signaling inhibitors in HepG2 reporter cells; Potency, µM (titrated, usually from 46.1 µM), most hits filed as inhibitors; hit rate 63% among 1,600; HepG2 CAGA-GFP TGF-b reporter, GFP fluorescence, 18 h; cells stimulated with TGF-beta, 500 pg/mL; shares compounds with TGFb inhibitor; also: nearly all actives have a fitted effect of over 65% in size
HepG2 tox-2 = HepG2 cytotoxicity, TGF-b inhibitor counterscreen | shares compounds with TGFb inhibitor | HepG2 CAGA-GFP viability, ATP luminescence, 18 h; cells stimulated with TGF-beta, 500 pg/mL | Potency, µM (doses to about 46.1 µM), most hits filed as inhibitors | hit rate 27% among 1,600 | AID 720535; also: nearly all actives have a fitted effect of over 70% in size
CCL64 TGFb inh = orthogonal confirmation of TGF-b inhibitors in CCL64 cells; AID 720536; CCL64 CAGA-GFP reporter, TGF-b stimulated, GFP fluorescence, 18 h; Potency, µM (series often up to 46.1 µM), usual class: inhibitors; hit rate 41% among 1,600; shares compounds with TGFb inhibitor; also: nearly all actives have a fitted effect of over 65% in size
COP TGFb inh = TGF-b inhibition validated with COP promoter. hit rate 3% among 1,600. HepG2 COP-GFP TGF-b reporter, GFP fluorescence, 18 h; cells stimulated by added recombinant TGF-beta. Potency, µM (top dose mostly 46.1 µM), actives largely listed as inhibitors. shares compounds with TGFb inhibitor. AID 720537; also: nearly all actives have a fitted effect of over 70% in size
Large screens that a line does not name were inactive (follow-up assays come after a bar, where shown). Most compounds without a hit are left out; they make up all but 2.8% or so of the library. Unless noted, calls follow the shape of the dose curve; as a rule, active = well fitted curve in the direction sought with a large enough effect; inconclusive = small, poorly fitted or top-dose-only effect, or another doubt; inactive = no such curve, though single readings can be large; an effect the other way counts as inactive or inconclusive.

CN(C(=S)NC(=O)c1ccccc1Br)C1CCCCC1	TGFb inhibitor inconclusive | TGFb CAGA inh inactive | HepG2 tox-2 inactive | CCL64 TGFb inh inactive | COP TGFb inh inactive
CC1(C)CNc2cc(NC(=O)c3cccnc3NCc3ccncc3)ccc21	none (no result: S2 tox, TGFb inhibitor, Six1-Eya2 inh, CtBP-E1A inh, HepG2 tox-1)
CCCS(=O)(=O)c1ccc(COC(=O)c2ccc(NC(C)=O)cc2)cc1	TGFb inhibitor inconclusive | TGFb CAGA inh inactive | HepG2 tox-2 inactive | CCL64 TGFb inh inactive | COP TGFb inh inactive
Cc1ccnc2ccc([N+](=O)[O-])cc12	TGFb inhibitor inconclusive (no result: S2 tox, Six1-Eya2 inh, CtBP-E1A inh, ATXN2 expr inh)
CCO[C@H]1OC(C(=O)Nc2ccccc2)=C[C@@H](c2ccc(C(F)(F)F)cc2)[C@@H]1CCCO	S2 tox inconclusive, TGFb inhibitor 14.1µM, ATXN2 expr inh inconclusive | TGFb CAGA inh inconclusive | HepG2 tox-2 inactive | CCL64 TGFb inh inconclusive | COP TGFb inh inactive
Oc1ccc(C[C@H]2CNC(=S)N2CC2CCCN2C[C@H](Cc2ccccc2)N2C[C@H](Cc3ccc(O)cc3)N(CC3CCCCCC3)C2=S)cc1 (stereo partly drawn)	S2 tox inconclusive, TGFb inhibitor 10µM, ATXN2 expr inh inconclusive | TGFb CAGA inh 20.6µM | HepG2 tox-2 inconclusive | CCL64 TGFb inh 8.2µM | COP TGFb inh inactive
O=C(Cc1c[nH]c2ccccc12)N1CCC(n2c(C3CCCO3)nc3cc(C(F)(F)F)ccc32)CC1 (stereo not drawn)	none (no result: TGFb inhibitor, Six1-Eya2 inh, CtBP-E1A inh, HepG2 tox-1, ATXN2 expr inh)
O=C(Nc1cccc(-n2cnnn2)c1)c1cc(Cl)ccc1Cl	TGFb inhibitor 16µM | TGFb CAGA inh inconclusive | HepG2 tox-2 inconclusive | CCL64 TGFb inh inactive | COP TGFb inh inactive
O=[N+]([O-])c1c(Nc2ccc(O)cc2)cc(Cl)c2nonc12	TGFb inhibitor 2.8µM, HepG2 tox-1 5µM (no result: S2 tox, CtBP-E1A inh, ATXN2 expr inh) | TGFb CAGA inh 3.3µM | HepG2 tox-2 3.7µM | CCL64 TGFb inh 2.9µM | COP TGFb inh 4.6µM
O=C(Nc1ccccc1)Nc1ncc([N+](=O)[O-])s1	S2 tox 22.4µM, TGFb inhibitor 3.16µM, ATXN2 expr inh inconclusive | TGFb CAGA inh 13µM | HepG2 tox-2 inconclusive | CCL64 TGFb inh 18.4µM | COP TGFb inh inactive
CC(=O)Nc1ccc(NC2=C(Cl)C(=O)c3ccccc3C2=O)cc1	TGFb inhibitor 3.5µM, HepG2 tox-1 3.5µM, ATXN2 expr inh inconclusive (no result: S2 tox) | TGFb CAGA inh 5.2µM | HepG2 tox-2 15µM | CCL64 TGFb inh 2.9µM | COP TGFb inh inconclusive
O=[N+]([O-])c1c(Nc2ccccn2)cc(Cl)c2nonc12	S2 tox inconclusive, TGFb inhibitor 3.2µM, ATXN2 expr inh 28µM | TGFb CAGA inh 4.6µM | HepG2 tox-2 4.6µM | CCL64 TGFb inh 4.6µM | COP TGFb inh 5.2µM
COc1ccc(CSc2ccc(-c3nc4ccccn4c3NCc3ccccc3)cc2OC)cc1	TGFb inhibitor inconclusive
COc1cccc(CNC(=O)c2c(OC)cc(=O)n3c2CCN(C(=O)c2cc(C)ccc2C)CC3)c1	none (no result: TGFb inhibitor, Six1-Eya2 inh, CtBP-E1A inh, HepG2 tox-1, ATXN2 expr inh)
CCCCc1ccc(NC(=O)CN(C)CC(=O)Nc2ccccc2Cl)cc1	TGFb inhibitor 22.4µM | TGFb CAGA inh inconclusive | HepG2 tox-2 inactive | CCL64 TGFb inh inconclusive | COP TGFb inh inactive
